The values that follow come from PubChem BioAssay (NCATS).

Records with an inconclusive call do not appear. Unmarked numbers belong to inactive results. Active and inactive are the calls of the source. Calls come from the whole dose curve; as a rule, active = well fitted curve in the direction sought with a large enough effect; inconclusive = small, poorly fitted or top-dose-only effect, or another doubt; inactive = no such curve, though single readings can be large; an effect the other way counts as inactive or inconclusive.
Potency is the fitted concentration of half-maximal effect.

The first experiment in a line: qHTS of pediatric cancer cell lines to identify multiple opportunities for drug repurposing: Primary screen for TC32 cells (AID 1347089). For activity change, negative = cytotoxic: % is set by controls: 0 for no effect and ±100 for the full control effect. Note: nearly all actives have a fitted effect of over 60% in size. Particulars: TC32 Ewing sarcoma viability, CellTiter-Glo luminescence, 48 h; series mostly up to 45.8 µM; activity change, negative = cytotoxic: at the top concentration. Summed up: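 In the primary qHTS, MIPE compounds were tested at 11 concentrations (0.78 nM to 46 µM) and NPC compounds at 8 (0.59 nM to 46 µM) on TC32 cells for 48 h. CellTiter-Glo luminescence gave viability.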
On the technique in general: In qHTS, concentration-response curves come from the screen itself.
Consider `CCO[C@H]1O[C@@H]2OC3(C)CC[C@H]4[C@H](C)CC[C@@H]([C@H]1C)[C@@]24OO3`, for which the “activity change, negative = cytotoxic” value is 0.518%.

On to `CC[C@H](O)C(C[C@H](C)N(C)C)(c1ccccc1)c1ccccc1`, for which the “activity change, negative = cytotoxic” value was -18.1% [at 92.2 µM].

In the case of `CC[n+]1c(-c2ccccc2)c2cc(N)ccc2c2ccc(N)cc21`, the Potency was 8.36 µM (active).

With `C[C@H](N)[C@H](O)c1ccc(O)c(O)c1`, the “activity change, negative = cytotoxic” value is 2.09%.

For the molecule `Cc1ccc([N+](=O)[O-])[c]2c1[O][Hg]2`, the Potency was 0.264 µM (active).

Consider `N#Cc1nn(-c2c(Cl)cc(C(F)(F)F)cc2Cl)c(N)c1S(=O)C(F)(F)F` (stereo not given), for which the “activity change, negative = cytotoxic” value was -1.94%.

For the molecule `C[C@H](CN1CCOCC1)C(C(=O)N1CCCC1)(c1ccccc1)c1ccccc1`, the “activity change, negative = cytotoxic” value was -4.47% [at 154 µM].

With `CN(C)C(=S)SSC(=S)N(C)C`, the Potency was 4.19 µM (active).

A short description of a further experiment: qHTS of pediatric cancer cell lines to identify multiple opportunities for drug repurposing: Primary screen for DAOY cells (AID 1347090).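 For activity change, negative = cytotoxic: plate controls were DMSO for no effect and bortezomib for full effect.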 Note: nearly all actives have a fitted effect of over 55% in size. To be noted: DAOY medulloblastoma viability, CellTiter-Glo luminescence, 48 h; series mostly up to 46 µM; activity change, negative = cytotoxic: at the top concentration. The method, boiled down:
(§1)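 Eight- or eleven-point concentration series, 48 h treatment at 37 degrees C in growth media; readout CellTiter-Glo luminescence. Potency and efficacy were taken from the concentration-response curves.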
For `COc1cc(CC(C)N)c(OC)cc1Br` (stereo not given), the “activity change, negative = cytotoxic” value was -0.783% [at 92.7 µM].

Consider `CCO[C@H]1O[C@@H]2OC3(C)CC[C@H]4[C@H](C)CC[C@@H]([C@H]1C)[C@@]24OO3`, for which the “activity change, negative = cytotoxic” value was -4.97%.

Regarding `CC[n+]1c(-c2ccccc2)c2cc(N)ccc2c2ccc(N)cc21`, the Potency is 0.841 µM (active).

For the molecule `C[C@H](N)[C@H](O)c1ccc(O)c(O)c1`, the “activity change, negative = cytotoxic” value was -14.4%.

`Cc1ccc([N+](=O)[O-])[c]2c1[O][Hg]2`: the Potency was 1.06 µM (active).

Take `C[C@H](CN1CCOCC1)C(C(=O)N1CCCC1)(c1ccccc1)c1ccccc1`: the “activity change, negative = cytotoxic” value is -27.5% [at 155 µM].

For `COc1ccc2c(C(=O)c3ccc(Cl)cc3)c(C)n(CC(=O)O)c2c1`, the Potency was 21.1 µM (active).

Consider `CN(C)C(=S)SSC(=S)N(C)C`, for which the Potency is 0.168 µM (active).

The next experiment in a line: qHTS of pediatric cancer cell lines to identify multiple opportunities for drug repurposing: Primary screen for SJ-GBM2 cells (AID 1347091).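 For activity change, negative = cytotoxic: plate controls were DMSO neutral control for no effect and bortezomib for full effect.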 Particulars: SJ-GBM2 viability, CellTiter-Glo luminescence, 48 h; series mostly up to 46 µM; activity change, negative = cytotoxic: at the top concentration. Summed up: as §1
As for `COc1cc(CC(C)N)c(OC)cc1Br` (stereo not given), the “activity change, negative = cytotoxic” value is -14.7% [at 92.7 µM].

As for `CCO[C@H]1O[C@@H]2OC3(C)CC[C@H]4[C@H](C)CC[C@@H]([C@H]1C)[C@@]24OO3`, the “activity change, negative = cytotoxic” value was 0.0242%.

Take `CC[C@H](O)C(C[C@H](C)N(C)C)(c1ccccc1)c1ccccc1`: the “activity change, negative = cytotoxic” value was -14% [at 92.7 µM].

On to `CC[n+]1c(-c2ccccc2)c2cc(N)ccc2c2ccc(N)cc21`, for which the Potency was 2.66 µM (active).

On to `C[C@H](N)[C@H](O)c1ccc(O)c(O)c1`, for which the “activity change, negative = cytotoxic” value was -3.22%.

On to `c1ccc2c(c1)Sc1ccccc1N2CC1CN2CCC1CC2` (stereo not given), for which the Potency was 23.7 µM (active).

`COc1ccc2c(C(=O)c3ccc(Cl)cc3)c(C)n(CC(=O)O)c2c1`: the “activity change, negative = cytotoxic” value is -20.7%.

Another experiment can be described thus: qHTS of pediatric cancer cell lines to identify multiple opportunities for drug repurposing: Primary screen for A673 cells (AID 1347092). For activity change, negative = cytotoxic: % is set by controls: 0 for no effect and ±100 for the full control effect. Note: nearly all actives have a fitted effect of over 45% in size. Particulars: A673 Ewing sarcoma viability, CellTiter-Glo ATP luminescence, 48 h; series mostly up to 46 µM; activity change, negative = cytotoxic: at the top concentration. The method, boiled down: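 48 h compound exposure, A673, 500-1,000 cells/well, 37 degrees C/5% CO2. MIPE: 11-point, 0.78 nM-46 µM; NPC: 8-point, 0.59 nM-46 µM (final). Readout CellTiter-Glo luminescence after 15 min RT.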
Regarding `COc1ccc2c3c1O[C@H]1[C@@H](O)C=C[C@H]4[C@@H](C2)N(C)CC[C@@]341`, the Potency was 23.8 µM (active).

As to `Clc1ccc(CSC(Cn2ccnc2)c2ccc(Cl)cc2Cl)cc1` (stereo not given), the Potency was 26.6 µM (active).

On to `CCO[C@H]1O[C@@H]2OC3(C)CC[C@H]4[C@H](C)CC[C@@H]([C@H]1C)[C@@]24OO3`, for which the “activity change, negative = cytotoxic” value is -9.48%.

`CC[n+]1c(-c2ccccc2)c2cc(N)ccc2c2ccc(N)cc21`: the Potency is 3.35 µM (active).

As to `N#Cc1nn(-c2c(Cl)cc(C(F)(F)F)cc2Cl)c(N)c1S(=O)C(F)(F)F` (stereo not given), the “activity change, negative = cytotoxic” value was -12.1%.

With `CN(C)C(=S)SSC(=S)N(C)C`, the Potency is 0.211 µM (active).

The nature of a further experiment: qHTS of pediatric cancer cell lines to identify multiple opportunities for drug repurposing: Primary screen for SK-N-MC cells (AID 1347093). Particulars: SK-N-MC viability, CellTiter-Glo luminescence, 48 h; series mostly up to 46 µM; activity change, negative = cytotoxic: at the top concentration. The method, boiled down: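 Metabolically active cells were quantified by ATP-dependent luminescence (CellTiter-Glo, 15 min at room temperature) following 48 h treatment. Cells had been plated at 500-1,000 per well and settled for 5 h beforehand.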
As to `CCC(OC(C)=O)C(CC(C)NC)(c1ccccc1)c1ccccc1` (stereo not given), the Potency was 31 µM (active).

Regarding `COc1cc(CC(C)N)c(OC)cc1Br` (stereo not given), the Potency is 44.9 µM (active).

`COc1ccc2c3c1O[C@H]1[C@@H](O)C=C[C@H]4[C@@H](C2)N(C)CC[C@@]341`: the Potency is 33.7 µM (active).

As to `Clc1ccc(CSC(Cn2ccnc2)c2ccc(Cl)cc2Cl)cc1` (stereo not given), the Potency was 33.5 µM (active).

Regarding `CCO[C@H]1O[C@@H]2OC3(C)CC[C@H]4[C@H](C)CC[C@@H]([C@H]1C)[C@@]24OO3`, the Potency was 4.73 µM (active).

Turning to `CC[C@H](O)C(C[C@H](C)N(C)C)(c1ccccc1)c1ccccc1`, the Potency was 62.3 µM (active).

With `CC[n+]1c(-c2ccccc2)c2cc(N)ccc2c2ccc(N)cc21`, the Potency is 2.11 µM (active).

For the molecule `Cc1ccc([N+](=O)[O-])[c]2c1[O][Hg]2`, the Potency is 0.0944 µM (active).

On to `COc1ccc2c(C(=O)c3ccc(Cl)cc3)c(C)n(CC(=O)O)c2c1`, for which the Potency is 8.41 µM (active).

Regarding `CN(C)C(=S)SSC(=S)N(C)C`, the Potency was 0.188 µM (active).

The next experiment is described as follows: qHTS of pediatric cancer cell lines to identify multiple opportunities for drug repurposing: Primary screen for BT-37 cells (AID 1347094).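 For activity change, negative = cytotoxic: plate controls were DMSO for no effect and bortezomib for full effect.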 Particulars: BT-37 viability, CellTiter-Glo luminescence, 48 h; series mostly up to 57.3 µM; activity change, negative = cytotoxic: at the top concentration. The method, boiled down: (§2)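 ATP-based luminescence (CellTiter-Glo) quantifies viability after a 48-hour exposure. Compounds are dosed across 8 or 11 final concentrations; DMSO and 2.3 µM bortezomib serve as controls.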
Consider `CCC(OC(C)=O)C(CC(C)NC)(c1ccccc1)c1ccccc1` (stereo not given), for which the Potency was 35.9 µM (active).

Turning to `CCO[C@H]1O[C@@H]2OC3(C)CC[C@H]4[C@H](C)CC[C@@H]([C@H]1C)[C@@]24OO3`, the “activity change, negative = cytotoxic” value is -12.2%.

`CC[C@H](O)C(C[C@H](C)N(C)C)(c1ccccc1)c1ccccc1`: the “activity change, negative = cytotoxic” value is -5.24% [at 116 µM].

Take `CC[n+]1c(-c2ccccc2)c2cc(N)ccc2c2ccc(N)cc21`: the Potency is 2.46 µM (active).

`C[C@H](N)[C@H](O)c1ccc(O)c(O)c1`: the “activity change, negative = cytotoxic” value was 22.7%.

Consider `Cc1ccc([N+](=O)[O-])[c]2c1[O][Hg]2`, for which the Potency is 1.55 µM (active).

For the molecule `c1ccc2c(c1)Sc1ccccc1N2CC1CN2CCC1CC2` (stereo not given), the Potency was 27.6 µM (active).

For the molecule `CC[C@]1(O)CC[C@H]2[C@@H]3CCC4=CCCC[C@@H]4[C@H]3CC[C@@]21C`, the “activity change, negative = cytotoxic” value was -45%.

In the case of `N#Cc1nn(-c2c(Cl)cc(C(F)(F)F)cc2Cl)c(N)c1S(=O)C(F)(F)F` (stereo not given), the “activity change, negative = cytotoxic” value was 5.84%.

On to `COc1ccc2c(C(=O)c3ccc(Cl)cc3)c(C)n(CC(=O)O)c2c1`, for which the “activity change, negative = cytotoxic” value is 10.1%.

With `CN(C)C(=S)SSC(=S)N(C)C`, the Potency is 0.872 µM (active).

The nature of the next experiment: qHTS of pediatric cancer cell lines to identify multiple opportunities for drug repurposing: Primary screen for NB-EBc1 cells (AID 1347095).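 For activity change, negative = cytotoxic: plate controls were DMSO neutral control for no effect and bortezomib for full effect.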 To be noted: NB-EBc1 neuroblastoma viability, CellTiter-Glo luminescence, 48 h; series mostly up to 46 µM; activity change, negative = cytotoxic: at the top concentration. The method, boiled down:
as §2
On to `CCC(OC(C)=O)C(CC(C)NC)(c1ccccc1)c1ccccc1` (stereo not given), for which the “activity change, negative = cytotoxic” value is -27.8% [at 92.7 µM].

For `CC[C@H](O)C(C[C@H](C)N(C)C)(c1ccccc1)c1ccccc1`, the “activity change, negative = cytotoxic” value was -16% [at 92.7 µM].

With `c1ccc2c(c1)Sc1ccccc1N2CC1CN2CCC1CC2` (stereo not given), the “activity change, negative = cytotoxic” value was -17.2%.

As for `C[C@H](CN1CCOCC1)C(C(=O)N1CCCC1)(c1ccccc1)c1ccccc1`, the “activity change, negative = cytotoxic” value is -26.2% [at 155 µM].

In the case of `CN(C)C(=S)SSC(=S)N(C)C`, the Potency was 9.44 µM (active).
